Consider 23 compounds from PubChem BioAssay (NCATS).

The target of assay [1] is Cellular tumor antigen p53 (Homo sapiens) (UniProt P04637). Kind of assay: Primary qHTS for small molecule compounds that upregulate eGFP-tagged delta133p53alpha (in N-terminal) cells. (AID 2060322). Further: nearly all actives have a fitted effect of over 75% in size. Further: potency means the concentration at half of the fitted maximal effect.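 On activation: series mostly up to about 56 µM; 0% = DMSO vehicle and 100% = reference activator.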 The following applies: NCI-H358 eGFP-delta133p53alpha fluorescence, 24 h; activation: active compounds read high. The essentials:
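NCI-H358 cells pre-induced 24 h with 10 ng/ml doxycycline to express N-terminal eGFP-delta133p53alpha, then dosed 24 h at 37C without doxycycline; fixed, Hoechst-stained, GFP intensity by laser scanning cytometry, normalized to DMSO (0%) and 57.5 uM 5-azacytidine (100%).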

The target of assay [2] is Aldehyde dehydrogenase, mitochondrial (Homo sapiens) (UniProt P05091). Kind of assay: qHTS for Inhibitors of the Aldehyde Dehydrogenase Family (ALDH2) Primary screen (AID 2061308).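 Further: plate controls were vehicle for no effect and reference inhibitor for full effect; nearly all actives have a fitted effect of over 55% in size.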
Assay [3] concerns the target Retinaldehyde dehydrogenase 3 (Homo sapiens) (UniProt P47895). Kind of assay: qHTS for Inhibitors of the Aldehyde Dehydrogenase Family (ALDH1A3) Primary screen (AID 2061315).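 Further: plate controls were DMSO vehicle for no effect and reference inhibitor for full effect.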

Results filed as inconclusive are left out. Unmarked numbers belong to inactive results. Activity calls are given as the source filed them. The call rests on the fitted dose curve; in most records, active means well fitted curve in the direction sought with a large enough effect; inconclusive means small, poorly fitted or top-dose-only effect, or another doubt; inactive means no such curve, though single readings can be large; an effect the other way counts as inactive or inconclusive.

Chain of Cellular tumor antigen p53 (Homo sapiens) (P04637 whole entry, looked up): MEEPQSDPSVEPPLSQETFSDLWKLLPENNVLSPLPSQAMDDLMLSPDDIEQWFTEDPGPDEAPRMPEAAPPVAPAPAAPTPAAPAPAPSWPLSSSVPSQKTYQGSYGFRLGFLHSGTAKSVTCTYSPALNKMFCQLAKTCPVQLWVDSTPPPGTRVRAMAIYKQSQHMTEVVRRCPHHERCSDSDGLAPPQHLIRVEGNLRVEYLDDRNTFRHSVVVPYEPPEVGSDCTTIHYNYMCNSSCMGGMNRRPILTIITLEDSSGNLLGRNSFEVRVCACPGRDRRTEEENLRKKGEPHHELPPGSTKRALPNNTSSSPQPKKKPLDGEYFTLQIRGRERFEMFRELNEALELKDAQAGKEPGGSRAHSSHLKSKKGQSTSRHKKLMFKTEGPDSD

Regarding `CC(C(=O)O)c1ccc(/C=C2\CCCCC2=O)cc1` (centres undefined), the activation in assay [1] was -13.4%. Also, the Potency entry in assay [2] and in assay [3] was “inactive” each time.

For the compound `C=C(C(=O)O)[C@@H]1CC=C(CCC(C)=O)[C@@H](C)CC1`, in assay [1], the activation was 8.93%. Further, the Potency result in assay [2] and in assay [3] was “inactive” each time.

As for `CC(=O)O[C@@H]1[C@@H](O)[C@H](C)O[C@@H](O[C@H]2[C@@H]3C=CO[C@@H](O[C@@H]4O[C@H](CO)[C@@H](O)[C@H](O)[C@H]4O)[C@@H]3[C@@]3(CO)O[C@@H]23)[C@@H]1OC(=O)/C=C/c1ccccc1`, the activation in assay [1] is 4.58%. In addition, the Potency result in assay [2] and in assay [3] was “inactive” throughout.

In the case of `C/C(=C/C=C\C=C\Cc1cnco1)[C@@H](O)C(C)(C)C(N)=O`, the activation in assay [1] is -11.5%. The Potency result in assay [2] and in assay [3] was “inactive” each time.

On to `COC(=O)[C@H]1[C@H]2C[C@@H]3c4[nH]c5cc(OC)ccc5c4CCN3C[C@H]2C[C@@H](OC(=O)/C=C/c2cc(OC)c(OC)c(OC)c2)[C@@H]1OC`, for which the Potency in assay [1] is 7.93 µM (active). Moreover, the Potency result in assay [2] and in assay [3] was “inactive” throughout.

For `COCCN(C)Cc1ccc2nc3sc(C(=O)N(C)C4CCCCC4)cn3c2c1`, the activation in assay [1] was 15.7%. Further, the Potency entry in assay [2] and in assay [3] was “inactive” in each case.

For `C=C(COC(=O)C(C)C)C1Oc2cc(C(C)=O)ccc2C1OC(=O)C(C)C` (centres undefined), the activation in assay [1] was 2.29%. The Potency entry in assay [2] and in assay [3] was “inactive” each time.

With `C/C=C(\C)C(=O)OCC1OC(OCC2OC(OC3(CO)OC(CO)C(O)C3O)C(O)C(O)C2O)C(O)C(O)C1O` (centres undefined), the activation in assay [1] is -9.16%. Besides, the Potency entry in assay [2] and in assay [3] was “inactive” in each case.

Turning to `O=S(=O)(NCc1ccccn1)c1ccc(Br)c2ccccc12`, the activation in assay [1] was 0.333%. In addition, the Potency result in assay [2] and in assay [3] was “inactive” throughout.

For `N#Cc1ccc(-c2ccc(S(=O)(=O)Nc3cccc(N)n3)cc2)cc1`, the activation in assay [1] was 2.86%. Moreover, the Potency result in assay [2] and in assay [3] was “inactive” throughout.

`C=CC1(C)C=C2CCC3C(C)(C)C(O[C@@H]4O[C@@H](CO)[C@H](O)[C@H]4O)CCC3(C)C2CC1O[C@@H]1O[C@H](C)[C@H](O)[C@H](O)[C@H]1O` (some centres undefined): the activation in assay [1] was 0.763%. The Potency result in assay [2] and in assay [3] was “inactive” throughout.

For `COc1ccc(C#Cc2ccc(C(=O)N3CCC[C@@H](O)C3)c(F)c2)cc1`, the activation in assay [1] is -8.04%. In addition, the Potency entry in assay [2] and in assay [3] was “inactive” each time.

In the case of `CC1=C(C)C(=O)OC(C(C)C2C(O)CC3C4C5OC5C5(O)CC(OC6OC(CO)C(O)C(O)C6O)CC(O)C5(C)C4CCC32C)C1` (centres undefined), the activation in assay [1] was -6.87%. Besides, the Potency entry in assay [2] and in assay [3] was “inactive” each time.

On to `CC[C@@H](C)[C@H]1C(=O)O[C@H](C(C)C)C(=O)N(C)[C@@H](C(C)C)C(=O)O[C@H](C(C)C)C(=O)N(C)[C@@H](C(C)C)C(=O)O[C@H](CC(C)C)C(=O)N1C`, for which the activation in assay [1] was 22.3%. Besides, the Potency entry in assay [2] and in assay [3] was “inactive” each time.

As to `OC[C@@]1(O)CO[C@H](OC[C@H]2O[C@@H](OC(CCCCc3ccc(O)cc3)CCc3ccc(O)cc3)[C@H](O)[C@@H](O)[C@@H]2O)[C@@H]1O` (some centres undefined), the activation in assay [1] was -1.53%. For the same compound, the Potency result in assay [2] and in assay [3] was “inactive” throughout.

Regarding `Cc1ccc(C)c(NC(=O)[C@@H]2CCCN2S(=O)(=O)c2cccc3cccnc23)c1`, in assay [1], the activation was -4.33%. Moreover, the Potency entry in assay [2] and in assay [3] was “inactive” each time.

Turning to `CC(C)(C)NS(=O)(=O)c1ccc(-c2ccc3[nH]nc(N)c3c2)cc1`, the activation in assay [1] was 0%. The Potency entry in assay [2] and in assay [3] was “inactive” in each case.

For `O=C(/C=C/c1ccc(O)cc1)OCC1=CC2OC(=O)C3=CO[C@@H](O[C@@H]4O[C@H](CO)[C@@H](O)[C@H](O)[C@H]4O)[C@H]1[C@@H]32` (some centres undefined), the activation in assay [1] was 0%. The Potency result in assay [2] and in assay [3] was “inactive” in each case.

For the compound `CC1=C2CC(C)(C)CC2C(O)C2=C(C1)C(=O)OC2O` (centres undefined), the activation in assay [1] is -7.14%. In addition, the Potency entry in assay [2] and in assay [3] was “inactive” throughout.

Regarding `CC1(C)CC[C@]2(C(=O)O[C@@H]3O[C@H](CO)[C@@H](O)[C@H](O)[C@H]3O)CC[C@]3(C)C(=CCC4[C@@]5(C)CC[C@H](O[C@H]6O[C@H](CO)[C@@H](O)[C@H](O[C@@H]7O[C@H](CO)[C@@H](O)[C@H](O)[C@H]7O)[C@H]6O)C(C)(C)C5CC[C@]43C)[C@@H]2C1` (some centres undefined), in assay [1], the activation was 15.3%. Besides, the Potency result in assay [2] and in assay [3] was “inactive” throughout.

On to `CCOC(=O)c1ccc(OCCC2CCN(c3ccc(C)nn3)CC2)cc1`, for which the activation in assay [1] was -17.9%. For the same compound, the Potency entry in assay [2] and in assay [3] was “inactive” each time.

As for `NC[C@@H]1O[C@@H](O[C@@H]2[C@@H](O[C@@H]3O[C@H](CO)[C@@H](O)[C@H]3O)[C@H](O)[C@@H](N)C[C@H]2N)[C@@H](N)[C@H](O)[C@H]1O`, the activation in assay [1] is -0.893%. Also, the activity change, negative = inhibition in assay [2] is -0.412% [at 11.2 µM]; in assay [3], -9.15% [at 11.2 µM].

For the compound `CC(=O)O[C@H]1[C@H](Oc2ccccc2COC(=O)C2(O)C=CCCC2=O)O[C@H](CO)[C@@H](O)[C@@H]1O` (some centres undefined), in assay [1], the activation was -9.92%. For the same compound, the Potency entry in assay [2] and in assay [3] was “inactive” in each case.
